Data published in PubChem BioAssay (NCI).
The panel holds about 83,000 compounds, 20% with a hit somewhere; the sample as a whole holds those more often.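 Compound tested at a single concentration for 48 hours in 96-well plates; a percent growth value below 10 was scored as active.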 Active and inactive are the calls of the source.

What was measured:
Assay in all cases: NCI-60 one-dose screen, 48 h (100 = growth as untreated, 0 = no growth, -100 = all killed)
Settings in all cases: 10 µM unless noted
SR leukemia = test system: SR leukemia
RPMI-8226 leukemia = test system: RPMI-8226 leukemia
OVCAR-8 ovarian = test system: OVCAR-8 ovarian
OVCAR-5 ovarian = test system: OVCAR-5 ovarian
OVCAR-4 ovarian = test system: OVCAR-4 ovarian
SK-OV-3 ovarian = test system: SK-OV-3 ovarian
IGROV1 ovarian = test system: IGROV1 ovarian
OVCAR-3 ovarian = test system: OVCAR-3 ovarian
HS 578T breast = test system: HS 578T breast
NCI/ADR-RES ovarian = test system: NCI/ADR-RES ovarian
T-47D breast = test system: T-47D breast
BT-549 breast = test system: BT-549 breast
MDA-MB-435 melanoma = test system: MDA-MB-435 melanoma
SW-620 colon = test system: SW-620 colon
MCF7 breast = test system: MCF7 breast
HCT-116 colon = test system: HCT-116 colon
KM12 colon = test system: KM12 colon
HCC-2998 colon = test system: HCC-2998 colon

Measured: growth

COC(=O)[C@H]1Cc2c([nH]c3ccccc23)[C@H](c2ccc3c(c2)OCO3)N1
inactive: SR leukemia 103% | RPMI-8226 leukemia 97.5% | OVCAR-8 ovarian 103% | OVCAR-5 ovarian 100% | OVCAR-4 ovarian 94% | SK-OV-3 ovarian 102% | IGROV1 ovarian 90.6% | OVCAR-3 ovarian 99.7% | HS 578T breast 102% | NCI/ADR-RES ovarian 99.8% | T-47D breast 91.8% | BT-549 breast 99.5% | MDA-MB-435 melanoma 101% | SW-620 colon 102% | MCF7 breast 93.3% | HCT-116 colon 97.6% | KM12 colon 99.3%

O=CN1N=C(c2cccc(Nc3ccncc3)c2)CC1c1ccc2c(c1)OCO2 (stereo not drawn)
inactive: SR leukemia 82.1% | RPMI-8226 leukemia 80% | OVCAR-8 ovarian 91.3% | OVCAR-5 ovarian 98.5% | OVCAR-4 ovarian 82.7% | SK-OV-3 ovarian 78.6% | IGROV1 ovarian 102% | OVCAR-3 ovarian 99.6% | HS 578T breast 94.2% | NCI/ADR-RES ovarian 101% | T-47D breast 79.1% | BT-549 breast 106% | MDA-MB-435 melanoma 92.1% | SW-620 colon 102% | MCF7 breast 81.7% | HCT-116 colon 83.1% | KM12 colon 98.4%

CC/C(=C(/c1ccc(Cl)cc1)c1ccc(OCCN(CC)CC)cc1)c1ccc(OC)cc1
inactive: OVCAR-8 ovarian 60.4% | OVCAR-5 ovarian 61.5% | OVCAR-4 ovarian 70% | SK-OV-3 ovarian 89.8% | IGROV1 ovarian 60.4% | OVCAR-3 ovarian 65.8% | HS 578T breast 81.5% | NCI/ADR-RES ovarian 69.7% | T-47D breast 39.1% | BT-549 breast 67.7% | MDA-MB-435 melanoma 69.1% | SW-620 colon 40.2% | MCF7 breast 13.7% | HCT-116 colon 34.2% | HCC-2998 colon 54.7% | KM12 colon 35.1%
active: SR leukemia -26% | RPMI-8226 leukemia -21.4%

COC(=O)[C@@H](Cc1c[nH]c2ccccc12)NC[C@@H](O)CN1C(=O)/C(=C\c2cc(OC)c(OC)c(OC)c2)c2ccccc21
active: RPMI-8226 leukemia 6.06%
inactive: SR leukemia 12.2% | OVCAR-8 ovarian 59.3% | OVCAR-5 ovarian 105% | OVCAR-4 ovarian 63.1% | SK-OV-3 ovarian 98.6% | IGROV1 ovarian 78.9% | OVCAR-3 ovarian 65.3% | HS 578T breast 76% | NCI/ADR-RES ovarian 78.6% | T-47D breast 54.5% | BT-549 breast 68.4% | MDA-MB-435 melanoma 56.1% | SW-620 colon 77.3% | MCF7 breast 34.2% | HCT-116 colon 66% | KM12 colon 60.4%

C1=C2CCCC3=Cc4ccccc4OC23Oc2ccccc21
inactive: RPMI-8226 leukemia 26% | OVCAR-8 ovarian 38.5% | OVCAR-5 ovarian 71.1% | OVCAR-4 ovarian 52.6% | SK-OV-3 ovarian 30.8% | IGROV1 ovarian 44.5% | HS 578T breast 33.4% | NCI/ADR-RES ovarian 11.6% | T-47D breast 31.9% | BT-549 breast 26.4% | SW-620 colon 18.1% | MCF7 breast 13.5% | HCT-116 colon 24% | KM12 colon 19.8%
active: SR leukemia 6.44% | OVCAR-3 ovarian 3.51% | MDA-MB-435 melanoma -41.6%

COc1cc2c(c(OC)c1OC)C(=O)CC(c1cccc(C(=O)Nc3ccc(Br)cc3)c1)O2 (stereo not drawn)
inactive: SR leukemia 22.2% | RPMI-8226 leukemia 14.6% | OVCAR-8 ovarian 47.1% | OVCAR-5 ovarian 89.4% | OVCAR-4 ovarian 45.6% | SK-OV-3 ovarian 76.2% | IGROV1 ovarian 67.4% | OVCAR-3 ovarian 65% | HS 578T breast 91.4% | NCI/ADR-RES ovarian 36.1% | T-47D breast 20.3% | BT-549 breast 34% | MDA-MB-435 melanoma 30.3% | SW-620 colon 85.8% | MCF7 breast 42.9% | HCT-116 colon 46.6% | HCC-2998 colon 92.1% | KM12 colon 62.9%

O=C1/C(=C/c2cccc([N+](=O)[O-])c2)COc2ccc(O)c(O)c21
inactive: OVCAR-4 ovarian 15.3% | SK-OV-3 ovarian 68.9%
active: SR leukemia 8.03% | RPMI-8226 leukemia -24.7% | OVCAR-8 ovarian 5.45% | OVCAR-5 ovarian -48.8% | IGROV1 ovarian -21.6% | OVCAR-3 ovarian -83.6% | HS 578T breast 6.86% | NCI/ADR-RES ovarian 9.52% | T-47D breast -16.8% | BT-549 breast -3.03% | MDA-MB-435 melanoma -33.4% | SW-620 colon -31.4% | MCF7 breast 1.76% | HCT-116 colon -74.8% | HCC-2998 colon -85.2% | KM12 colon -45.7%

O=c1cc(-c2nccc3c2[nH]c2ccccc23)c2cc(Cl)ccc2o1
active: OVCAR-3 ovarian 7.46% | MDA-MB-435 melanoma 1.21% | HCT-116 colon 8.73%
inactive: SR leukemia 15.2% | RPMI-8226 leukemia 39.3% | OVCAR-8 ovarian 54.4% | OVCAR-5 ovarian 111% | OVCAR-4 ovarian 56.6% | SK-OV-3 ovarian 41.3% | IGROV1 ovarian 61.3% | HS 578T breast 37.3% | NCI/ADR-RES ovarian 33.4% | T-47D breast 59.4% | BT-549 breast 36.1% | SW-620 colon 34.3% | MCF7 breast 27.2% | HCC-2998 colon 74.2% | KM12 colon 29%

O=C(Cn1cc(CSc2nc3ccccc3o2)nn1)Nc1ccc([N+](=O)[O-])cc1
inactive: SR leukemia 101% | RPMI-8226 leukemia 97.3% | OVCAR-8 ovarian 107% | OVCAR-5 ovarian 100% | OVCAR-4 ovarian 96.9% | SK-OV-3 ovarian 76.6% | IGROV1 ovarian 91.6% | OVCAR-3 ovarian 103% | HS 578T breast 95.3% | NCI/ADR-RES ovarian 97.4% | T-47D breast 87.9% | BT-549 breast 96.7% | MDA-MB-435 melanoma 99.1% | SW-620 colon 102% | MCF7 breast 96.8% | HCT-116 colon 97.6% | HCC-2998 colon 110% | KM12 colon 94.8%

C=C(C)[C@@H]1CC[C@]2(COCCCNCCCN)CC[C@]3(C)[C@H](CC[C@@H]4[C@@]5(C)CC[C@H](OCCCN)C(C)(C)[C@@H]5CC[C@]43C)[C@@H]12
active: SR leukemia -49.2% | RPMI-8226 leukemia -51.7% | OVCAR-8 ovarian -66.3% | OVCAR-5 ovarian -49% | OVCAR-4 ovarian -79.4% | IGROV1 ovarian -81.1% | NCI/ADR-RES ovarian -80.2% | T-47D breast -65.2% | MDA-MB-435 melanoma -91.2% | SW-620 colon -80.8% | MCF7 breast -77.9% | HCT-116 colon -82.5% | HCC-2998 colon -24.8% | KM12 colon -89.8%
inactive: SK-OV-3 ovarian 102% | OVCAR-3 ovarian 47.8% | HS 578T breast 87.4% | BT-549 breast 99.6%

c1ccc2cc(Cn3cc[n+](Cc4ccc5ccccc5c4)c3)ccc2c1
active: RPMI-8226 leukemia -0.408% | OVCAR-4 ovarian 0.592% | IGROV1 ovarian -2.69% | T-47D breast -5.37% | BT-549 breast 2.35% | MDA-MB-435 melanoma 7.71% | KM12 colon -1.63%
inactive: SR leukemia 22.3% | OVCAR-8 ovarian 10.9% | OVCAR-5 ovarian 43% | SK-OV-3 ovarian 33.2% | OVCAR-3 ovarian 14.5% | HS 578T breast 58.8% | NCI/ADR-RES ovarian 99.5% | SW-620 colon 58% | MCF7 breast 37.2% | HCT-116 colon 41%

COc1cc(OC)cc(C(=O)Nc2cnc(Nc3ccc(N4CCOCC4)nc3)nc2Oc2ccc(C(F)(F)F)cc2)c1
active: OVCAR-4 ovarian 8.78%
inactive: SR leukemia 73% | RPMI-8226 leukemia 86.2% | OVCAR-8 ovarian 39.7% | OVCAR-5 ovarian 92.9% | SK-OV-3 ovarian 111% | IGROV1 ovarian 77.4% | OVCAR-3 ovarian 62.8% | HS 578T breast 30.4% | NCI/ADR-RES ovarian 60.1% | T-47D breast 69.9% | BT-549 breast 77.5% | MDA-MB-435 melanoma 74.9% | SW-620 colon 71.2% | MCF7 breast 59.1% | HCT-116 colon 16.1% | KM12 colon 88%

O=C(O)CCCN1C(=O)CSC1=S
inactive: SR leukemia 103% | RPMI-8226 leukemia 98% | OVCAR-8 ovarian 105% | OVCAR-5 ovarian 106% | OVCAR-4 ovarian 102% | SK-OV-3 ovarian 109% | IGROV1 ovarian 103% | OVCAR-3 ovarian 105% | HS 578T breast 98.9% | NCI/ADR-RES ovarian 103% | T-47D breast 97.7% | BT-549 breast 99.8% | MDA-MB-435 melanoma 97.7% | SW-620 colon 114% | MCF7 breast 90.9% | HCT-116 colon 102% | HCC-2998 colon 104% | KM12 colon 101%

COc1cc(OCc2cccc(-c3ccccc3)c2C)cc(OC)c1CN1CCCCC1C(=O)NCCOCCOCCN (stereo not drawn)
active: SR leukemia -26% | MDA-MB-435 melanoma -72.8%
inactive: RPMI-8226 leukemia 13.4% | OVCAR-8 ovarian 82.8% | OVCAR-5 ovarian 101% | OVCAR-4 ovarian 53.3% | SK-OV-3 ovarian 104% | IGROV1 ovarian 70% | OVCAR-3 ovarian 85% | HS 578T breast 84.5% | NCI/ADR-RES ovarian 103% | T-47D breast 71.2% | BT-549 breast 84.7% | SW-620 colon 61.2% | MCF7 breast 51.3% | HCT-116 colon 22.8% | KM12 colon 78.9%

CN(CCNc1ccc(C(=N)N)cc1)c1ccc(C(=N)N)cc1
inactive: SR leukemia 66.7% | RPMI-8226 leukemia 72.2% | OVCAR-8 ovarian 80.8% | OVCAR-5 ovarian 92% | OVCAR-4 ovarian 96.2% | SK-OV-3 ovarian 119% | IGROV1 ovarian 36.7% | OVCAR-3 ovarian 91.4% | HS 578T breast 101% | NCI/ADR-RES ovarian 97.1% | T-47D breast 126% | BT-549 breast 102% | MDA-MB-435 melanoma 92.6% | SW-620 colon 98.6% | MCF7 breast 116% | HCT-116 colon 101% | HCC-2998 colon 99.6% | KM12 colon 86.2%

CCCCC#Cc1c(I)n(C2OC(CO[Si](C)(C)C(C)(C)C)C3OC(C)(C)OC32)c(=O)[nH]c1=O (stereo not drawn)
active: SR leukemia -5.46% | RPMI-8226 leukemia -46.9%
inactive: OVCAR-8 ovarian 85.7% | OVCAR-5 ovarian 82.5% | OVCAR-4 ovarian 70.3% | SK-OV-3 ovarian 98.8% | IGROV1 ovarian 83.8% | OVCAR-3 ovarian 42.7% | HS 578T breast 100% | NCI/ADR-RES ovarian 84.5% | T-47D breast 12.3% | BT-549 breast 99.2% | MDA-MB-435 melanoma 82.9% | SW-620 colon 47.6% | MCF7 breast 62.4% | HCT-116 colon 50.2% | KM12 colon 109%

Clc1ccc2c(NCCCn3cnc4c(N5CCCC5)nc(Cl)nc43)ccnc2c1
inactive: SR leukemia 84.2% | RPMI-8226 leukemia 115% | OVCAR-8 ovarian 103% | OVCAR-5 ovarian 101% | OVCAR-4 ovarian 100% | SK-OV-3 ovarian 88.2% | IGROV1 ovarian 89% | OVCAR-3 ovarian 101% | HS 578T breast 104% | NCI/ADR-RES ovarian 93.3% | T-47D breast 85.6% | BT-549 breast 97.7% | MDA-MB-435 melanoma 101% | SW-620 colon 103% | MCF7 breast 91.9% | HCT-116 colon 93.4% | HCC-2998 colon 108% | KM12 colon 98.1%
